NR3A LBD binder – binders of NR3A ligand-binding domain, primary screen, biophysical, differential scanning fluorimetry, uHTS. AID 1259313, 2017. NR3A LBD differential scanning fluorimetry, Tm shift; 0% = protein alone, 100% = glycine-bound protein. Glutamate receptor ionotropic, NMDA 3A (GRIN3A) ligand-binding domain. 2.5% of 340,000 active. Tm shift relative to glycine control, % at 25 µM;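 active means melting temperature shift of at least 10% of the positive control shift, at one fixed dose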
Mdm2 MdmX PPI – inhibitors of human Mdm2-MdmX association, primary screen, cell-based, luminescence, split luciferase, SaOS-2, uHTS | inhibition, % at 8 µM | 3% of 330,000 active | Protein Mdm4 (Homo sapiens) + E3 ubiquitin-protein ligase Mdm2 (Homo sapiens), … | AID 485346, 2010 | SaOS-2 split-luciferase Mdm2/MdmX complementation;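 active means inhibition of at least 50% at 8 µM in the primary screen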
Target sequence (O15151 whole entry, looked up): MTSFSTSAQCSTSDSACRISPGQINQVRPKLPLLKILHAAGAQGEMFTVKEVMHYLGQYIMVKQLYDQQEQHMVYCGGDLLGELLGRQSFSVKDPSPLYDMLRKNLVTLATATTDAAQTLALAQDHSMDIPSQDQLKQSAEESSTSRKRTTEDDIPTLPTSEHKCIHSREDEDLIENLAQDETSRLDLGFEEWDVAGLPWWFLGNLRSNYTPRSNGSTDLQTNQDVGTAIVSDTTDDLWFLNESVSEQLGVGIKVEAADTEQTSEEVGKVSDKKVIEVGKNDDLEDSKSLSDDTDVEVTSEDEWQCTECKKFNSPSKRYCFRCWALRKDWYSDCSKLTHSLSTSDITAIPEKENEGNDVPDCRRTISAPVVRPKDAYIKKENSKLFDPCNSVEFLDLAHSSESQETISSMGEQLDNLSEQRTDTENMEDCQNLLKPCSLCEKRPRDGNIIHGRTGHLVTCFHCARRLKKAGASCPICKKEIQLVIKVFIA
Target sequence (Q00987 whole entry, looked up): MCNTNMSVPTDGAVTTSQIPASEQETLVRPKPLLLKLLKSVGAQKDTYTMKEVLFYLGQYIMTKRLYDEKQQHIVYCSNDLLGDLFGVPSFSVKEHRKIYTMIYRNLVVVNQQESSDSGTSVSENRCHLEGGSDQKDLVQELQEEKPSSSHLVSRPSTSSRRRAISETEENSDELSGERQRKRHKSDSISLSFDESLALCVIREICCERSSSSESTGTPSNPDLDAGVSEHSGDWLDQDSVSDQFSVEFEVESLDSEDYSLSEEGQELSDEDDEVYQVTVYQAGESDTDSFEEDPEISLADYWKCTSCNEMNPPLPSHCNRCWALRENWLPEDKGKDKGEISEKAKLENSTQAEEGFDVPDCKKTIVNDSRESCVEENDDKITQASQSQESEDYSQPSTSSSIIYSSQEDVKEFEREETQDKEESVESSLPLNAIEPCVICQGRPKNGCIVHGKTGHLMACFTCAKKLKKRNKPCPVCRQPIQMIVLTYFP
CSC inhib – cancer stem cell viability inhibitors, primary screen, luminescence; cancer stem cell-like cells viability; inhibition, % at 7.5 µM; 1.1% of 300,000 active; in the data active means inhibition above about 75%; tested in HMLE shEcad cells
MPTP inh – mitochondrial permeability transition pore inhibitors, primary screen, biochemical, isolated mouse mitochondria, absorbance | Ca2+ swelling absorbance, 30 min | inhibition, % at 10 µM | 1.4% of 360,000 active;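 active means inhibition of 50% or more, scaled per plate between neutral and stimulator controls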;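 further: 0% = DMSO wells given calcium and 100% = 1 mM EGTA wells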
SKKanGAS inh – S. pyogenes SKKanGAS growth inhibitors in kanamycin, primary screen, streptokinase expression inhibitor project, SKKanGAS strain, BacTiter-Glo luminescence; 6 h; inhibition, % at 7.5 µM; 1.3% of 300,000 active;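 active means mean replicate score, as percent of positive control median, at least 50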;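 further: strain carries kanamycin resistance gene driven by streptokinase promoter and grows in 40 µg/ml kanamycin; loss of luminescence reflects streptokinase promoter inhibition or plain growth inhibition; 0% = median of DMSO wells and 100% = positive control at its reference dose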
Beta apoptosis – inhibitors of cytokine-induced beta cell apoptosis, primary screen, luminescence. INS-1E cytokine-induced death, ATP luminescence, 48 h; percent of positive-control rescue, neutral wells zero. protection from apoptosis, % (no concentration beside the values). 0.8% of 300,000 active. AID 435005, 2010;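 active means Every replicate reaches about 75%, or at least half do and their mean reaches it too, limit read from the data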;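 further: 0% = cytokine-treated negative control wells and 100% = positive control rescue; higher means more ATP so stronger rescue from cytokine killing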
The depositor's hits bear a star; ? = inconclusive; · = not tested or not shown. Hits are enriched below; roughly 6.9% of the tested compounds scored in any of these assays.

SMILES | NR3A LBD binder | Mdm2 MdmX PPI | CSC inhib | MPTP inh | SKKanGAS inh | Beta apoptosis
[N-]=[N+]=NC[C@H](Cc1ccccc1)N1CCN(Cc2ccccc2)CCC1=O | -4 | 8 | 2 | -1 | 0 | -2
O=C(CN1C(=O)S/C(=C\c2ccc(F)cc2)C1=O)Nc1cccc(S(=O)(=O)NCc2ccco2)c1 | 11* | -1 | 22 | -2 | 15 | -5
Cc1scc(C(=O)N/N=C/c2ccc(OCC(C)C)cc2)c1C | 8 | 11 | -4 | -1 | 8 | 6
COc1cc(NC(=O)c2ccc([N+](=O)[O-])o2)ccc1NC(=O)c1cccs1 | 24* | 25 | 50 | 1 | 22 | 78*
CCOC(=O)c1nn(-c2ccc(C)cc2)cc1O | 0 | -50 | -20 | 3 | -3 | -5
N#Cc1c(SCC(=O)Nc2ccccc2)nsc1SCC(=O)Nc1ccccc1 | 15* | -15 | -7 | 5 | 4 | 4
CCCCc1nnc(NC(=O)C2CCN(c3ncnc4sc(C)c(C)c34)CC2)s1 | -9 | -17 | -7 | 1 | -1 | ·
CS(=O)(=O)N(CC(=O)NCc1ccncc1)c1cc(Cl)ccc1Cl | -1 | -5 | -9 | -1 | -5 | -2
CCc1ccc(-n2nc3ccc(NC(=O)c4ccc5c(c4)OCO5)cc3n2)cc1 | 15* | -12 | -15 | 2 | 15 | 51
Cc1cc(CNC(=O)c2cccc3c2C(=O)c2ccc(-c4ccc(F)cc4OCc4ccccc4)cc2S3(=O)=O)c(C(F)(F)F)o1 | 17* | 19 | · | 2 | · | 1
CC1CCC(C(C)C)C(OCC(O)CNC(C)C)C1 (centres undefined) | 0 | 13 | -27 | 3 | 0 | 15
CCOc1ccc(-c2c(C(=O)N/N=C/c3ccsc3)nnn2-c2nonc2N)cc1 | 13* | -6 | -3 | -2 | 10 | -11
CCOc1ccc(S(=O)(=O)N2CCOCC2)cc1NC(=O)CSCC(=O)Nc1ccc(C)cc1 | 11* | 15 | 0 | -1 | -5 | -1
Cc1ccc(S(=O)(=O)Nc2ccc(-c3nnc(SCc4ccccc4Cl)o3)cc2)cc1 | 26* | 24 | 88* | 10 | 8 | 1
Cn1c2ccccc2c(=O)c2ccc(C#Cc3ccc(N)cc3)cc21 | 12* | 20 | 61 | -1 | 70* | 29
O=[N+]([O-])c1ccc(N=Nc2c(Cl)cc(O)cc2Cl)cc1 | 18* | · | 110* | 26 | 50* | 122*
COc1ccc(NC(=O)CSc2nnc(-c3cccnc3)s2)cc1 | -2 | 9 | 2 | -1 | 0 | 6
COc1ccc(N2CCN(CCOc3ccc4c(C)cc(=O)oc4c3)CC2)cc1 | 4 | -2 | -5 | 1 | 1 | 7
COc1ccccc1OC(C)C(=O)O (centres undefined) | 13* | -19 | -13 | -1 | 3 | -2
Cc1ccc(NC(=O)C2CCN(S(=O)(=O)c3cccnc3)CC2)cc1C | 0 | 8 | -4 | -1 | 8 | ·
COc1ccc(Cn2nnnc2C(CC(C)C)N2CCN(c3ccccc3)CC2)cc1 (centres undefined) | 18* | 24 | 9 | 6 | 4 | 2
Cc1ccc(NC(=O)CC(C)CC(=O)NCc2ccccc2)cc1Cl (centres undefined) | 4 | -10 | -7 | -1 | -9 | 3
CCCn1c(N)c(C(=O)CSc2n[nH]c(-c3ccc(C)cc3)n2)c(=O)[nH]c1=O | 0 | -5 | -5 | -1 | -1 | 4
COc1ccc(C#Cc2ccc3c(=O)c4ccccc4n(C)c3c2)cc1 | 6 | 8 | 40 | · | 76* | 2
O=C(NC(NC1CCS(=O)(=O)C1)C(=O)c1cccs1)c1ccccc1 (centres undefined) | -1 | -3 | -10 | · | -5 | 2
SMILES | NR3A LBD binder | Mdm2 MdmX PPI | CSC inhib | MPTP inh | SKKanGAS inh | Beta apoptosis
Cc1cccc(C(=O)Nc2nnc(SCC(=O)Nc3ccc4c(c3)oc3ccccc34)s2)c1 | 76* | 8 | 3 | 0 | -14 | -1
c1ccc(NC2=NCCN2CCCC2CCCC2)cc1 | 1 | 9 | 3 | 4 | · | 0
CCN(c1ccccc1)S(=O)(=O)c1cc(NC(=O)C2CC2)ccc1Cl | 3 | 11 | -4 | 0 | · | 4
O=C(N/N=C/c1cccc(O)c1)c1ccc(COc2ccccc2Br)cc1 | 35* | 24 | 87* | 5 | 63* | -4
O=Nc1c(O)n(Cc2ccc(Cl)c(Cl)c2)c2ccccc12 | -8 | 49 | 84* | 21 | 24 | 11
COCCN1C(=O)/C(=C/c2ccc(N3CCCC3)cc2C)SC1=S | 3 | -13 | 55 | 12 | · | 12
COc1ccc(NC(=O)Nc2ccc(OCC(=O)N3CCOCC3)cc2)cc1OC | 11* | 14 | -1 | -1 | -6 | -3
CCOc1cccc(/C=C/c2ccc3cccc(O)c3n2)c1OC | · | 11 | ? | 0 | 98* | ·
O=C1NC(=S)NC1=Cc1ccc(Cl)cc1Cl | -6 | · | · | 2 | · | ·
CCCCn1c(C)nc2c(=O)n(C)c(=O)[nH]c21 | 2 | -1 | -1 | 1 | -3 | 3
COc1cc(CNC(=O)c2cc(-c3cc(F)ccc3OC(C)C)n[nH]2)cc(OC)c1 | · | · | · | 0 | · | ·
CCNc1nc(NC(C)C)nc(SCCOC(=O)c2ccccc2)n1 | 1 | 19 | -4 | 6 | 0 | 5
O=C(NC(=S)N1CCN(c2ccc(Cl)cc2[N+](=O)[O-])CC1)c1cccs1 | -5 | · | 20 | 17 | 71* | 7
C[C@H](CO)N1C[C@H](C)[C@@H](CN(C)C(=O)Nc2ccc3c(c2)OCO3)Oc2c(NC(=O)Cc3ccccc3)cccc2C1=O | 0 | 1 | · | 0 | · | ·
Oc1ccc(C(c2nnnn2CCc2ccccc2)N2CCN(c3nc4ccccc4s3)CC2)cc1 (centres undefined) | 4 | 13 | 19 | 1 | 22 | 6
O=C(N/N=C/c1c[nH]c2ccc(Br)cc12)c1ccn(Cc2ccc(Cl)cc2Cl)n1 | 17* | 22 | -15 | -3 | 43 | 2
Cc1ccccc1OCc1nc(-c2ccc(NC(=O)c3cccs3)cc2)no1 | 20* | -10 | 4 | 8 | -4 | 9
Cc1ccc(CNC(=O)Cn2cnc(C(=O)Nc3ccc(C)c(C)c3)n2)o1 | 0 | 4 | · | -1 | · | ·
CN1CC(c2ccc(Cl)c(Cl)c2)[C@@]2(COc3ccccc3C2=O)[C@@]12C(=O)Nc1ccccc12 (some centres undefined) | -8 | 35 | -11 | 22 | 79* | 17
Cc1cccc(CN2C(=O)c3ccccc3Sc3ccc(C(=O)NCCCN4CCOCC4)cc32)c1 | 0 | 18 | -1 | -1 | 3 | 0
Cc1ccc(OCCNC(=O)c2ccccc2OCc2c(C)noc2C)cc1 | 0 | -11 | · | 0 | · | ·

High-throughput results: PubChem, several laboratories
